Compound activity from PubChem.
MOR-DOR ag – OPRM1-OPRD1 heterodimerization agonism | P35372+P41143 | activation, % at 9.3 µM | 0.3% of 340,000 active | AID 504326 | cells, luminescence;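 note: 0% = vehicle-treated cells and 100% = reference agonist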
OPRM1-OPRD1 inv – mu-delta opioid heterodimer inverse agonism; P35372+P41143; inhibition, % at 9.3 µM; cell-based MOR-DOR heterodimer luminescence; 0.21% of 340,000 active; in the data active = inhibition above about 22%, passing the limit was not always enough;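 note: 0% = cells with DMSO and 100% = wells without cells with DMSO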
HTR5A ag ctr – counter-screen for OPRM1-OPRD1 agonists: human HTR5A agonism | activation, % at 9.3 µM | 0.61% of 340,000 active | HTR5A agonist assay, luminescence, cell-based | P47898; in the data active = activation mostly above about 9.5%, no sharp cut-off; inactive = mostly below about 7.6%;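 note: 0% = cells with vehicle only and 100% = reference agonist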
Target sequence (P47898 whole entry, looked up): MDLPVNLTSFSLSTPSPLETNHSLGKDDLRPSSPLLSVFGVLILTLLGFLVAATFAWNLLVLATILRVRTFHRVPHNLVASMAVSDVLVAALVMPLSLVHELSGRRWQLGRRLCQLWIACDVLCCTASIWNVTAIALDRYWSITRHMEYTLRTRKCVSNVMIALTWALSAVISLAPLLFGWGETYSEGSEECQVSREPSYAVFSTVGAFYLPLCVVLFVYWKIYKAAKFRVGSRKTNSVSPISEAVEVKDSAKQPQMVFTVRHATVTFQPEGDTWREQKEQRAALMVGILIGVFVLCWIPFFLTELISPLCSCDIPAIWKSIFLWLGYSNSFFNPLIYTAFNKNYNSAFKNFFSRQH
HTR5A inv ctr – HTR5A inverse agonism, opioid heterodimer counter-screen; HTR5A cell line, luminescence; inhibition, % at 9.3 µM; 0.083% of 340,000 active; AID 504634; in the data active = inhibition mostly above about 23%, no sharp cut-off; inactive = mostly below about 18%;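 note: 0% = cells with DMSO and 100% = no-cell wells with DMSO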
MOR-DOR ag conf – OPRM1-OPRD1 heterodimer agonism, confirmation; shares compounds with MOR-DOR ag; cells, MOR-DOR heterodimerization, luminescence complementation; activation, % at 9.3 µM; 45% of 830 active;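 note: 0% = vehicle-treated cells and 100% = reference agonist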
HTR5A ag ctr2 – HTR5A agonism, opioid heterodimer counter-screen; AID 504905; HTR5A agonist counterscreen, cell luminescence; activation, % at 9.3 µM; shares compounds with MOR-DOR ag; 8% of 830 active; in the data active = activation above about 17%;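 note: 0% = vehicle-treated cells and 100% = reference agonist response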
Numbers without * were called inactive; i = inactive; nt = no result given. Most compounds without a hit are left out; they make up all but 1.1% or so of the library. Cut-off read from the data, not from the text of the source, unless noted: active = activation above about 18%; inactive = the rest.

SMILES	MOR-DOR ag	OPRM1-OPRD1 inv	HTR5A ag ctr	HTR5A inv ctr	MOR-DOR ag conf	HTR5A ag ctr2
CCOc1ccc(S(=O)(=O)N2CN3CCN(C3)C2)cc1	-1.7	9.5	2.2	-14.3	nt	nt
O=C1Nc2c(Br)cccc2C1=O	-0.1	0.5	-3.4	11.8	nt	nt
COC(=O)c1ccc(C(=S)NCC2(N(C)C)CCCCC2)cc1	37.3*	-199.1	5.7	-16.0	3.4	70.0*
CCOc1ccc(NC(=O)c2cccc(S(=O)(=O)Nc3c(C)n(C)n(-c4ccccc4)c3=O)c2)cc1	-5.6	29.2	1.4	-5.2	nt	nt
Cc1ccc(C)c(NC(=S)NC(NC(=O)N(C)C)C(Cl)(Cl)Cl)c1 (stereo unspecified)	1.8	-11.5	2.9	-7.5	nt	nt
CSCCC(NS(=O)(=O)c1ccc(C)cc1)C(=O)N1CCN(C(c2ccccc2)c2ccccc2)CC1 (stereo unspecified)	57.1*	-278.4	-1.0	-7.9	4.0	7.5
CC1=CC(=O)C(C(C)C)=C/C1=N/OS(=O)(=O)c1ccccc1	205.5*	i	30.4*	-63.7	82.6*	28.6*
Fc1ccc(C2c3cccn3CCN2C(=S)Nc2cccc(F)c2)cc1 (stereo unspecified)	2.0	-9.3	1.6	-3.8	nt	nt
Cc1cc(NC(=O)COC(=O)c2oc3c(ccc4ccccc43)c2C)no1	5.3	-30.0	0.2	-0.7	nt	nt
CC1=CC(C)(C)N=C(Nc2nc(C)c3cc(C)cc(C)c3n2)N1	18.8*	-93.9	5.3	11.9	21.1*	1.5
COc1ccc(C(CNC(=O)c2ccc(S(=O)(=O)N(C)C)cc2)N(C)C)cc1 (stereo unspecified)	95.3*	i	-3.5	8.9	104.8*	0.3
Cc1ccccc1NC(=S)NCC(c1cccnc1)N(C)C (stereo unspecified)	215.6*	i	-0.1	0.2	211.5*	0.9
COc1ccc(CN2CCCC(C(=O)N3CCCCC3)C2)cc1OC (stereo unspecified)	0.2	-1.3	4.7	-17.5	nt	nt
COc1ccc2[nH]c(C(=O)Nc3ccc(F)cc3Br)cc2c1	2.0	-10.3	8.2	-14.1	nt	nt
COc1ccc(C(CNC(=O)c2cccc(NS(=O)(=O)c3ccccc3)c2)N(C)C)cc1 (stereo unspecified)	45.9*	-246.3	2.3	-11.2	28.6*	1.5
O=C(O)/C=C1\NC(=O)c2ccccc21	-3.8	16.2	5.4	-0.4	nt	nt
CC1(NC(=O)CC(c2ccccc2)(c2ccccc2)c2ccccc2)CCN(CCCc2ccccc2)C1=O (stereo unspecified)	237.0*	i	2.6	17.6	193.2*	-2.0
Cc1ccc(CN2C(=O)CCC2C(=O)NCc2ccccc2Cl)cc1 (stereo unspecified)	-0.9	4.6	-2.9	4.0	nt	nt
Cc1cc2[nH]c3c(c[n+](C)c4ccccc34)c2cc1C	15.0	-97.8	-4.1	10.2	nt	nt
CN(CC(=O)Nc1ccc(N2CCOCC2)cc1)C(=O)CCc1cc(C(C)(C)C)c(O)c(C(C)(C)C)c1	-1.2	6.7	-3.4	8.5	nt	nt
O=C(Cn1nnc2ccccc21)OCC(=O)c1ccccc1	-2.9	17.0	1.3	5.3	nt	nt
COc1ccc2c(Cl)c(-c3nnc(SCC(=O)c4ccccc4)n3C)sc2c1	325.0*	i	0.9	-19.4	371.6*	2.9
CCOc1ccc(NC(=S)NC(=O)c2c(Cl)cnn2CC)c([N+](=O)[O-])c1	-0.7	4.0	-6.7	18.1	nt	nt
OCC1(CCc2ccccc2)CCN(Cc2cc(F)ccc2-n2cccn2)CC1	77.9*	-406.6	-0.9	1.6	92.3*	-2.8
COC(=O)NCC(c1ccc2c(c1)OCO2)N1CCN(c2ccc(OC)cc2)CC1 (stereo unspecified)	78.7*	-422.0	3.6	-2.8	-0.1	-4.0
SMILES	MOR-DOR ag	OPRM1-OPRD1 inv	HTR5A ag ctr	HTR5A inv ctr	MOR-DOR ag conf	HTR5A ag ctr2
Fc1cccc(NCCc2c[nH]c3ccccc23)n1	4.5	-26.1	-3.0	11.7	nt	nt
Cc1sc(NC(=O)CSc2nnc3scc(-c4ccccc4)n23)c(C#N)c1C	19.5*	-105.4	2.7	-26.9	0.3	2.8
Cc1ccc(N2CCN(c3ccc(NCc4nc5ccccc5n4C)cc3)CC2)cc1	282.8*	i	-3.2	8.7	45.9*	30.1*
Cc1c(Cl)cccc1NC(=S)NCC(c1cccnc1)N(C)C (stereo unspecified)	473.8*	i	0.5	-13.0	14.8	5.7
COc1cccc(NC(=O)CN2C(=O)NC(C)(c3ccc(C)cc3)C2=O)c1 (stereo unspecified)	-1.4	7.4	7.3	-15.6	nt	nt
CC(=O)c1ccc(NC(=O)CNCC(c2ccccc2)N(C)C)cc1 (stereo unspecified)	0.9	-4.6	-2.9	-5.6	nt	nt
